# According to PubChem BioAssay:
# Activity calls are given as the source filed them.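 Rule for the calls, unless noted: active = fluorescence slope higher than the sample average by over 3 SD (cut at about -0.22 in these data, passing the limit was not always enough); inactive = the rest.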
# How the values were obtained:
# [1] = inhibitors of TNFa-induced NFkB p65 translocation, primary screen, imaging, HUVEC, MLSMR starter and 10KST1 sets (AID 438;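 active = inhibition above 20% together with a positive visual image hit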;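 note: compound added about 3h40 before a 20 min TNFalpha stimulation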;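 for inhibition: signal is the nuclear over cytoplasmic p65 intensity ratio per well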); details: HUVEC TNFa-induced p65 nuclear translocation; cell count: measured here: nuclei count (cytotoxicity indicator), at 2.08 µM; inhibition: at 2 µM, stronger effect = higher value, 0% TNFa-plus-vehicle, 100% no-TNFa wells
# [2] = reduction of polyQ htt aggregates in cells – imaging, exon1htt(103Q)mCFP cells, high-content imaging, primary screen (AID 483;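 active = visual image review flags a hit and inhibition of aggregation exceeds 20%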;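 note: compound exposure lasted 3 days before fixation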;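 for nuclei count: percent of the per-plate median nuclei count of sample wells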); details: exon1htt(103Q)mCFP cell line, aggregate imaging, at 2 µM; inhibition of aggregation: stronger effect = higher value; nuclei count: measured here: cell count, toxicity
# [3] = endothelial E-selectin expression blockers – imaging, HUVEC, immunofluorescence, MLSMR starter and 10KST1 sets, primary screen (AID 487;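 active = visually confirmed hit in the image check and inhibition above 20%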;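 for inhibition: signal is fraction of cell area covered by stained E-selectin grains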;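 for nuclei count: 100% = median nuclei count of all wells on the same plate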); details: HUVEC TNFalpha-induced E-selectin immunofluorescence imaging, at 2 µM; inhibition: stronger effect = higher value; nuclei count: measured here: cell number, toxicity
# [4] = target: Voltage-gated potassium channel subunit beta-2 (Rattus norvegicus) (UniProt P62483); assay: inhibitors of rat Kvbeta2 reductase activity – biochemical, NADPH fluorescence, primary screen (AID 622); details: recombinant KvBeta, 4-cyanobenzaldehyde reduction, at 10 µM, stronger effect = higher value;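 note: slope of raw intensity against log time taken from 70 to 1610 s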
# [5] = target: Voltage-gated potassium channel subunit beta-2 (Rattus norvegicus) (UniProt P62483); assay: enhancers of rat Kvbeta2 NADPH turnover – biochemical, NADPH fluorescence, primary screen (AID 623;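 active = NADPH fluorescence slope more negative than the mean of all samples by about 3 SD, 99.7% confidence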;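 note: fluorescence intensity change per second fitted from 20 to 320 s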); details: Recombinant KvBeta, NADPH fluorescence decrease slope, 10 min; at 10 µM; stronger effect = lower value
# [6] = target: Alpha-2C adrenergic receptor (Homo sapiens) (UniProt P18825); assay: compounds altering alpha2C-coupled GIRK flux – cell-based, HEK293 alpha2C/GIRK1/2, thallium flux, primary screen (AID 624;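 active = fluorescence slope after compound addition differing from the mean of all screened samples at 99.7% confidence, in either direction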;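 note: slope of fluorescence ratio to pre-addition baseline per second over 15 to 24 s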); details: thallium flux BTC fluorescence, at 10 µM, actives lie on both sides
# [7] = blockers of RIG-like receptor reporter activation – cell-based, Sendai virus stimulus, luciferase, 10K MLSCN set, TLR/RLR signaling modifier project, primary screen (AID 602276;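 active = inhibition at or above 50% at 10 µM; inactive = inhibition below 50%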;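 note: firefly luciferase from ISG56 promoter only with Renilla not read in this screen; 0% = Sendai virus plus DMSO and 100% = medium plus DMSO without virus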); details: HEK293 RL24 IRF3 luciferase reporter, at 10 µM, stronger effect = higher value
# [8] = TLR3 IRF3 reporter activation blockers – cell-based, poly I:C stimulus, luciferase, 10K MLSCN set, primary screen (AID 602277;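 active = inhibition of the reporter signal at or above 50%; inactive = inhibition below 50%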); details: HEK293-TLR3 RL24 IRF3 luciferase reporter, at 10 µM, stronger effect = higher value
# Chain of Voltage-gated potassium channel subunit beta-2 (Rattus norvegicus) (P62483 whole entry, looked up): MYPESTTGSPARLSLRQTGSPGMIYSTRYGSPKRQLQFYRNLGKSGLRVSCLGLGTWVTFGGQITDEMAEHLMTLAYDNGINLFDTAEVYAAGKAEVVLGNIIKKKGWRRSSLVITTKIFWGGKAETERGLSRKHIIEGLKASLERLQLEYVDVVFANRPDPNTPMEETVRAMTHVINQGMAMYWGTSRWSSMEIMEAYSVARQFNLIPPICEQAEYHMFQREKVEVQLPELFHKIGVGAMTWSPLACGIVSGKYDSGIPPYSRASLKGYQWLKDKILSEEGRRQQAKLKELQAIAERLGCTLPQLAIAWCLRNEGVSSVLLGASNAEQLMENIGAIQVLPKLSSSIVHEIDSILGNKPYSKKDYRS
# Chain of Alpha-2C adrenergic receptor (Homo sapiens) (P18825 whole entry, looked up): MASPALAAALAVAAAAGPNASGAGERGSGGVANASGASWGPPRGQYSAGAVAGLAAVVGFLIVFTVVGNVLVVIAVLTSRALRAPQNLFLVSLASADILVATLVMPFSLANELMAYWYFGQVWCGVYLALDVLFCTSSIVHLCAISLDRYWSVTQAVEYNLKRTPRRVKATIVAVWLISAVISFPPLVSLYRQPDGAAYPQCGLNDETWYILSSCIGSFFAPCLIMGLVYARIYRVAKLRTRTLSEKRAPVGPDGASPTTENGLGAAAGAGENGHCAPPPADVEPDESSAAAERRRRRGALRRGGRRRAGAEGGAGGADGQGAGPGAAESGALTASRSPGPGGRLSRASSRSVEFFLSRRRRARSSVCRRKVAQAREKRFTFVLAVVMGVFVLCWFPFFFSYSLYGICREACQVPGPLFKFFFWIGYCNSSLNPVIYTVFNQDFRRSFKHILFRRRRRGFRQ
Compound,cell count [1],inhibition [1],inhibition of aggregation [2],nuclei count [2] [%],inhibition [3],nuclei count [3] [%],fluorescence slope [4],NADPH fluorescence slope [5],slope [6],inhibition [7],inhibition [8]
CCCc1ccc(Oc2cn[nH]c2-c2ccc(O)c(C)c2O)cc1,679,5.8% (inactive),11% (inactive),98,16% (inactive),104,-0.602 (inactive),-1.2e-05 (inactive),0.00642 (inactive),-1.06% (inactive),-27.9% (inactive)
CCOC(=O)C(NC(=O)OC(C)C)(Nc1nccs1)C(F)(F)F (stereo not drawn),636,10.6% (inactive),-13.3% (inactive),98.7,22.7% (inactive),108,-0.608 (inactive),-5.2e-07 (inactive),0.00583 (inactive),8.51% (inactive),27.8% (inactive)
CN(C)c1nc(SCCOC(=O)c2ccccc2)nc(N(C)C)n1,775,-4.7% (inactive),-21.8% (inactive),118,-45.1% (inactive),102,-0.385 (inactive),2.1e-06 (inactive),0.00433 (inactive),8.47% (inactive),11.2% (inactive)
COc1ccc(-n2ncc3c(N4CCC(C)CC4)ncnc32)cc1,575,-1.3% (inactive),17.5% (inactive),121,-10.8% (inactive),110,-0.572 (inactive),-5e-05 (inactive),0.00789 (inactive),9.66% (inactive),-67.2% (inactive)
O=S1(=O)C=C(Sc2nc3ccccc3s2)c2ccccc21,581,-2.6% (inactive),-17.5% (inactive),67.1,121% (active),72.2,-0.474 (inactive),5.2e-06 (inactive),0.00662 (inactive),16.3% (inactive),84.8% (active)
CCOC(=O)c1ccccc1NC(=O)c1cccnc1,381,5.5% (inactive),-28.4% (inactive),117,-167% (inactive),135,-0.504 (inactive),2.4e-05 (inactive),0.00744 (inactive),-0.374% (inactive),10.8% (inactive)
COc1ccc2[nH]c(=O)c(CN(C(=O)c3cccnc3)c3ccccc3OC)cc2c1,466,-3.3% (inactive),-3% (inactive),114,-19.8% (inactive),113,-0.449 (inactive),1.5e-05 (inactive),0.00765 (inactive),12.5% (inactive),22.6% (inactive)
CCN1CCN(C(c2cccs2)C(C)NC(=O)c2ccccc2)CC1 (stereo not drawn),528,-0.3% (inactive),-7.7% (inactive),102,-20.1% (inactive),128,-0.59 (inactive),-3.6e-05 (inactive),0.00664 (inactive),8.51% (inactive),39.8% (inactive)
Cc1cc2cc(CCNC(=O)CC(C)C)c(=O)[nH]c2cc1C,633,-5.8% (inactive),15.1% (inactive),83.5,-40% (inactive),107,-0.595 (inactive),-2.7e-05 (inactive),0.00623 (inactive),-11.5% (inactive),-9.56% (inactive)
CN(c1ccccc1C(=O)N1CCN(c2cccc(Cl)c2)CC1)S(C)(=O)=O,313,-1.9% (inactive),3.7% (inactive),101,18.2% (inactive),120,-0.432 (inactive),-2.5e-05 (inactive),0.0047 (inactive),6.88% (inactive),8.69% (inactive)
COc1ccc(CCNS(=O)(=O)c2ccc3oc(C(=O)O)c(C)c3c2)cc1OC,612,-11.4% (inactive),3.9% (inactive),107,-32% (inactive),114,-0.444 (inactive),6.2e-05 (inactive),0.00543 (inactive),12.5% (inactive),21.9% (inactive)
CC(=O)c1ccc(OC(=O)c2cccs2)cc1,305,3.8% (inactive),-6.3% (inactive),99.1,-41.6% (inactive),105,-0.498 (inactive),-1.8e-05 (inactive),0.00631 (inactive),-3.03% (inactive),22.4% (inactive)
COc1ccc(NC(=O)Nc2ccc(C)cc2OC(F)F)cc1OC,335,-6.5% (inactive),6.2% (inactive),91.2,-38.2% (inactive),94.2,-0.422 (inactive),-5.1e-05 (inactive),0.00406 (inactive),1.59% (inactive),-6.11% (inactive)
CCCC(=O)Nc1cccc(NC(=O)CN2CCN(c3ccccc3OC)CC2)c1,693,-15.2% (inactive),17.6% (inactive),98.8,-61.4% (inactive),104,-0.481 (inactive),-4.6e-05 (inactive),0.00587 (inactive),-1.32% (inactive),11.7% (inactive)
COC(=O)Cc1c(C)nc2nc[nH]n2c1=O,648,-6% (inactive),2.1% (inactive),103,-21.9% (inactive),104,-0.313 (inactive),-4e-05 (inactive),0.0059 (inactive),8.47% (inactive),13.4% (inactive)
N#CC1=C(N)Oc2cc(O)ccc2C1C1CCCCC1 (stereo not drawn),527,0.6% (inactive),18.3% (inactive),103,-33.8% (inactive),85.8,-0.443 (inactive),1.3e-05 (inactive),0.00336 (inactive),14.1% (inactive),25.6% (inactive)
CCN(CC(=O)NC1CCS(=O)(=O)C1)C(=O)C(c1ccccc1)c1ccccc1 (stereo not drawn),887,3.8% (inactive),-12.1% (inactive),105,-74.7% (inactive),130,-0.261 (inactive),-5e-05 (inactive),0.00562 (inactive),6.14% (inactive),5.12% (inactive)
O=C(Nc1ccccc1N1CCN(c2ccc(F)cc2)CC1)c1ccccc1,423,7.6% (inactive),-1% (inactive),104,-122% (inactive),134,-0.44 (inactive),-3.4e-05 (inactive),0.00515 (inactive),14% (inactive),21.1% (inactive)
Cc1nn(Cc2ccc(C(=O)NC3CCCCC3)o2)c(C)c1Br,463,-0.6% (inactive),24.1% (inactive),72.2,-30.6% (inactive),108,-0.395 (inactive),-3.4e-05 (inactive),0.00387 (inactive),7.39% (inactive),11.6% (inactive)

Compound,cell count [1],inhibition [1],inhibition of aggregation [2],nuclei count [2] [%],inhibition [3],nuclei count [3] [%],fluorescence slope [4],NADPH fluorescence slope [5],slope [6],inhibition [7],inhibition [8]
Cc1cc2c(cc1C)-c1nnnn1C(C)(C)C2,655,2.4% (inactive),13.2% (inactive),91.6,67.5% (active),88.2,-0.421 (inactive),-3e-05 (inactive),0.00748 (inactive),-16.2% (inactive),82.3% (active)
Cc1ccc(-n2ncc3c(=O)[nH]c(SCC(=O)N4CCN(c5ccccc5)CC4)nc32)cc1,229,-8.5% (inactive),12.5% (inactive),93.6,-22.6% (inactive),118,-0.358 (inactive),-1.3e-05 (inactive),0.00346 (inactive),9.1% (inactive),23.7% (inactive)
Cc1cc(=O)n(-c2ccc3ccccc3n2)[nH]1,383,-0.7% (inactive),-7.3% (inactive),89.7,-37.6% (inactive),107,-0.436 (inactive),-5.1e-05 (inactive),0.00622 (inactive),17.4% (inactive),9.22% (inactive)
Cc1cccc(NC(=O)Nc2cccc(C#N)c2)n1,907,-1.7% (inactive),10.2% (inactive),112,-77.1% (inactive),121,-0.567 (inactive),-3.2e-05 (inactive),0.00605 (inactive),-22.3% (inactive),-135% (inactive)
CCOC(=O)CN1CC23C=CC(O2)C(C(=O)NC2CCCC2)C3C1=O (stereo not drawn),671,4.1% (inactive),0.3% (inactive),99.1,-66.9% (inactive),119,-0.576 (inactive),-2.3e-05 (inactive),0.00621 (inactive),11.3% (inactive),29.5% (inactive)
COc1cc2c3c(c1)/C(=C1/SC(NC(C)=O)=NC1=O)C(=O)N3C(C)(C)C=C2C,381,-2% (inactive),7.7% (inactive),91.9,-35.9% (inactive),91,-0.467 (inactive),-2e-05 (inactive),0.00288 (inactive),18% (inactive),16.3% (inactive)
CN(CC(=O)Nc1ccc2c(c1)OCCO2)S(=O)(=O)c1ccc(Br)s1,315,-1.9% (inactive),-7.8% (inactive),100,-21% (inactive),98.5,-0.403 (inactive),-4.9e-05 (inactive),0.00399 (inactive),-3.5% (inactive),10.4% (inactive)
Cc1cc(C)cc(NC(=O)CCNS(=O)(=O)c2ccc3c(c2)oc(=O)n3C)c1,755,-14.1% (inactive),-14.6% (inactive),120,-79.9% (inactive),100,-0.601 (inactive),-3.2e-05 (inactive),0.00584 (inactive),20.7% (inactive),22.7% (inactive)
COc1cccc(/C=N/n2cnnc2)c1OCc1ccccc1,473,-2.6% (inactive),-7% (inactive),104,2.5% (inactive),109,-0.448 (inactive),1.1e-05 (inactive),0.00389 (inactive),20.5% (inactive),12.5% (inactive)
CCOC(=O)C1CCCN(C/C(O)=C(\C#N)c2nc(-c3ccc(Cl)cc3)cs2)C1 (stereo not drawn),479,1% (inactive),-6.9% (inactive),112,-39.9% (inactive),120,-0.499 (inactive),-3.4e-06 (inactive),0.00581 (inactive),14.3% (inactive),2.09% (inactive)
COc1ccc(CN(CC(=O)NCc2ccco2)C(=O)CCC(=O)Nc2nccs2)cc1,438,3.6% (inactive),-4.3% (inactive),102,-24.4% (inactive),114,-0.403 (inactive),-3.8e-05 (inactive),0.00588 (inactive),11.3% (inactive),12.7% (inactive)
CCN(CCNC(=O)C1CCN(S(C)(=O)=O)CC1)c1ccccc1,395,3.8% (inactive),-13.1% (inactive),113,-24.7% (inactive),117,-0.32 (inactive),-3e-05 (inactive),0.00548 (inactive),15.1% (inactive),25.2% (inactive)
CCCSC1=C(C#N)C(c2cc(OC)ccc2OC)CC(=O)N1 (stereo not drawn),674,5.8% (inactive),10.8% (inactive),114,-61.3% (inactive),116,-0.518 (inactive),-4.2e-05 (inactive),0.00728 (inactive),18.1% (inactive),25.8% (inactive)
O=C(CSc1nc2ccccc2s1)N1CCN(C(=O)c2ccco2)CC1,394,0.5% (inactive),10% (inactive),104,-45.3% (inactive),102,-0.377 (inactive),9e-06 (inactive),0.00381 (inactive),7.64% (inactive),22.8% (inactive)
Cc1cc(C)c(NC(=O)C2CSCCS2)c(C)c1 (stereo not drawn),484,4.7% (inactive),23.2% (inactive),96,-55.7% (inactive),111,-0.392 (inactive),-6.2e-05 (inactive),0.00428 (inactive),-3.4% (inactive),-35.7% (inactive)
CCn1c(Cc2ccccc2)nnc1SCC(=O)Nc1cc(C)on1,629,-3.3% (inactive),5.6% (inactive),102,-15.6% (inactive),112,-0.513 (inactive),-3.3e-05 (inactive),0.0074 (inactive),-8.42% (inactive),23% (inactive)
Cc1cccc2sc(NC(=O)Cn3cccc3)nc12,518,-1.1% (inactive),-6.6% (inactive),59.1,-13.1% (inactive),100,-0.603 (inactive),-2.8e-05 (inactive),0.0115 (active),-3.68% (inactive),-14% (inactive)
c1coc(CN2CN=C(Nc3nc4ccccc4s3)NC2)c1,604,-1.5% (inactive),-13.8% (inactive),106,13.3% (inactive),109,-0.357 (inactive),-2.5e-05 (inactive),0.00455 (inactive),-12.9% (inactive),-7.25% (inactive)
O=C(Cn1c(-c2cncs2)nc2ccccc21)NC1CCCC1,700,-12.4% (inactive),0% (inactive),114,-9.6% (inactive),109,-0.31 (inactive),-4.5e-05 (inactive),0.00471 (inactive),0.467% (inactive),16.2% (inactive)
